In general, AC50 refers to the midpoint of the concentration-response curve, whichever way the signal moves.

Molecules are shown by their SMILES. Inconclusive results are not listed. Active and inactive are the calls of the source. How the source made its calls: active means hit-call score of the fitted dose curve at least 0.9, where 1 is the maximum; inconclusive means response in the unintended direction; inactive means score below 0.9.

AC50 and outcome data for 40 compounds are collected here from PubChem BioAssay (EPA / NIEHS).

Read-out in this assay: xenobiotic metabolism (CYP1A1), CYP1A1 (gene 1543)
The assay can be described thus: CLD_CYP1A1_6hr: CellzDirect (CLD) Gene Expression Assay for xenobiotic metabolism (CYP1A1) at 6 hours (AID 2283661).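 On AC50: potency for transcript induction above DMSO vehicle baseline.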 How it is done: CLD_6hr is a cell-based, multiplexed-readout assay that uses hepatocyte, a human liver primary cell, with measurements taken at 6 hours after chemical dosing in a 96-well plate.CLD_CYP1A1_6hr is one of 16 assay component(s) measured or calculated from the CLD_6hr assay. It is designed to make measurements of mRNA induction, a form of inducible reporter, as detected with chemiluminescence signals by Quantitative Nuclease Protection Assay (qNPA) technology.Data from the assay component CLD_CYP1A1_6hr was analyzed at the endpoint, CLD_CYP1A1_6hr, in the positive analysis fitting direction relative to DMSO as the negative control and baseline of activity. Using a type of inducible reporter, gain-of-signal activity can be used to understand changes in the reporter gene as they relate to the gene CYP1A1. Furthermore, this assay endpoint can be referred to as a primary readout. To generalize the intended target to other relatable targets, this assay endpoint is annotated to the cyp intended target family, where subfamily is xenobiotic metabolism.
Human hepatocyte cultures were treated daily for two consecutive days with fresh dosing solutions containing appropriate concentrations of the 320 ToxCast chemicals (chemical identities were blinded to CellzDirect and other ToxCast collaborators), vehicle control (0.2% DMSO), and positive control inducers as summarized in Table 1. Due to the large number of treatment groups and chemicals examined, the ToxCast chemicals were divided into two groups (spanning two independent cultures of hepatocytes from separate donor preparations (Hu778: ToxCast plates 1 and 2; Hu776: ToxCast plates 3 and 4). Each preparation of human hepatocyte cultures was treated with respective vehicle control, medium only control, set of six positive controls/reference chemicals for the five hepatic receptor pathways, and a subset of eight of the ToxCast chemicals (indoxacarb, pyrithiobac-sodium, norflurazon, cyhalofop-butyl, methomyl, thiram, acetochlor, and propiconazole). These replicate data, coupled with internal replicates designed within the blinded ToxCast chemical library, provided additional data to evaluate interindividual differences between hepatocyte preparations and their potential impact on chemical profiles.Cell morphology and integrity were evaluated using phase-contrast microscopy as an indicator of hepatocyte cell health (Tyson & Green, 1987). Cultures for each treatment group (i.e., media, vehicle [0.2% DMSO], positive control inducers [multiple concentrations], and the ToxCast chemicals [multiple concentrations]) were observed and cell morphology was assessed relative to vehicle control cultures at each harvest time point (0, 6, 24, or 48 h). […] Images were evaluated at the conclusion of the study to assess changes in cell integrity and account for the effects of chemical exposure on uncharacteristic changes in concentration-dependent gene expression profiles. The results from these determinations of apparent cytotoxicity were annotated (yes/no) alongside the corresponding qNPA data for reference.At the conclusion of each treatment period, hepatocyte cultures (96-well) were washed with 1 volume of HBSS, lysed by addition of 25 ul ArrayPlate lysis buffer (HTG, Tucson, AZ), and 70 ul/well of Denaturation Oil, denatured by incubation at 95C for 10 min, and frozen at approximately -70C until analysis by nuclease protection assay (qNPA) (Roberts et al., 2007). For qNPA analysis, cell lysates were thawed at 50C for approximately 30 min, qNPA probes were added, and samples were incubated at 95C for 10 min to begin the detection process by denaturing the target RNA, dissociating the duplexes and secondary structure hybridization. At the conclusion of the hybridization period, S1 nuclease reagent was added to each sample to digest all nonprotected nucleotides at 50C for 60-90 min. […]
With `COP(=S)(OC)SCn1nnc2ccccc2c1=O`, the AC50 was 6.49 µM (active).
On the same count and under the same terms, the same measure for `CCN(CC)c1nc(C)cc(OP(=S)(OC)OC)n1`: 4.71 µM (active).
In the case of `Cc1c(COC(=O)[C@@H]2[C@H](/C=C(\Cl)C(F)(F)F)C2(C)C)cccc1-c1ccccc1`, the compound was called inactive.
As to `O=c1n(Cl)c(=O)n(Cl)c(=O)n1Cl`, the AC50 is 11.3 µM (active).
Regarding `CC(C)=CC1C(C(=O)OCc2coc(Cc3ccccc3)c2)C1(C)C` (stereo not given), the compound was called inactive.
On to `CCN(CC)C(=O)C(C)Oc1cccc2ccccc12` (stereo not given), for which the concentration at half-maximal activity (AC50) was 3.97 µM (active).
The same measure, in the same setting: as for `Nc1cnn(-c2ccccc2)c(=O)c1Cl`, the figure is 5.67 µM (active).
Take `Cn1c(-c2ccccc2)cc(-c2ccccc2)[n+]1C`: the compound was called inactive.
On to `CCOP(=O)(OCC)Oc1nc(Cl)c(Cl)cc1Cl`, for which the AC50 was 3.92 µM (active).
In the case of `OC(c1ccc(Cl)cc1)(c1ccc(Cl)cc1)C(Cl)(Cl)Cl`, the call was inactive.
As for `CCOc1nc(C(Cl)(Cl)Cl)ns1`, the AC50 is 8.85 µM (active).
Regarding `CS(=O)(=O)c1cc(C(F)(F)F)ccc1C(=O)c1cnoc1C1CC1`, the compound was called inactive.
As for `COC(=O)N(C(=O)N1CO[C@@]2(C(=O)OC)Cc3cc(Cl)ccc3C2=N1)c1ccc(OC(F)(F)F)cc1`, the AC50 was 2.46 µM (active).
Still for that read-out and setting: as for `COCC(=O)N(c1c(C)cccc1C)C(C)C(=O)OC` (stereo not given), the figure is 20 µM (active).
Same read-out and setting: as for `Cc1cc(C)nc(Nc2ccccc2)n1`, the figure is 3.97 µM (active).
Regarding `Clc1nc(Cl)nc(Nc2ccccc2Cl)n1`, the compound was called inactive.
Consider `Cc1cnc(C2=NC(C)(C(C)C)C(=O)N2)c(C(=O)O)c1` (stereo not given), for which the call was inactive.
Turning to `O=C(Nc1ccccc1-c1ccc(Cl)cc1)c1cccnc1Cl`, the AC50 was 2.46 µM (active).
Consider `CCOP(=S)(OCC)Oc1nc(Cl)n(C(C)C)n1`, for which the AC50 is 2.55 µM (active).
The same measure, in the same setting: the same measure for `CNC(=O)N(C)c1nnc(C(C)(C)C)s1`: 0.00579 µM (active).
Take `N#Cc1c[nH]cc1-c1cccc2c1OC(F)(F)O2`: the AC50 is 0.9 µM (active).
Take `CC1(C)C(C(=O)OC(C#N)c2cccc(Oc3ccccc3)c2)C1(C)C` (stereo not given): the result was inactive.
Turning to `CCOC(=O)C(C)OC(=O)c1cc(Oc2ccc(C(F)(F)F)cc2Cl)ccc1[N+](=O)[O-]` (stereo not given), the AC50 is 4.58 µM (active).
Regarding `CC(C)Oc1cccc(NC(=O)c2ccccc2C(F)(F)F)c1`, the half-maximal activity concentration (AC50) is 3 µM (active).
As to `CCSC(=O)N1CCCCCC1`, the compound was called inactive.
Consider `CC(C)C1(C)N=C(c2ncccc2C(=O)O)NC1=O` (stereo not given), for which the AC50 was 1.9 µM (active).
In the case of `Nc1c(Cl)c(F)nc(OCC(=O)O)c1Cl`, the compound was classed as inactive.
Same read-out and setting: as for `CS(=O)(=O)c1ccc(C(=O)C2C(=O)CCCC2=O)c([N+](=O)[O-])c1`, the entry is “inactive”; as for `O=P(O)(O)CCCl`, “inactive”.
Same read-out and setting: as for `N#CN=C1SCCN1Cc1ccc(Cl)nc1`, the entry is “inactive”.
Regarding `Nc1c(Cl)c(Cl)nc(C(=O)O)c1Cl`, the AC50 is 20 µM (active).
On the same count and under the same terms, as for `CCCCC(O)(Cn1cncn1)c1ccc(Cl)cc1Cl` (stereo not given), the figure is 0.532 µM (active).
On the same count and under the same terms, the same measure for `CC1(C)CCC(=Cc2ccc(Cl)cc2)C1(O)Cn1cncn1` (stereo not given): 0.00693 µM (active).
For the compound `COP(=O)(OC)O/C(C)=C/C(=O)N(C)C`, the call was inactive.
With `CSC(=O)c1c(C(F)F)nc(C(F)(F)F)c(C(=O)SC)c1CC(C)C`, the AC50 was 5.31 µM (active).
The same measure, in the same setting: the same measure for `COc1ccc(-c2ccccc2)cc1NNC(=O)OC(C)C`: 0.429 µM (active); for `CC1(C)C(C=C(Cl)Cl)C1C(=O)OC(C#N)c1cccc(Oc2ccccc2)c1` (stereo not given): 2.78 µM (active); for `CCCCC(C#N)(Cn1cncn1)c1ccc(Cl)cc1` (stereo not given): 3.97 µM (active).
Same read-out and setting: the same measure for `CCC(C)n1c(=O)[nH]c(C)c(Br)c1=O` (stereo not given): 7.21 µM (active).
Same read-out and setting: the same measure for `CCNP(=S)(OC)O/C(C)=C/C(=O)OC(C)C` (stereo not given): 3.37 µM (active).
